PubChem BioAssay (NCATS)
Records with an inconclusive call do not appear. Active and inactive are the calls of the source. Calls follow the shape of the dose curve; as a rule, active = well fitted curve in the direction sought with a large enough effect; inconclusive = small, poorly fitted or top-dose-only effect, or another doubt; inactive = no such curve, though single readings can be large; an effect the other way counts as inactive or inconclusive.

Tests used:
[1] = molecular target: Rap guanine nucleotide exchange factor 3 (Homo sapiens) (UniProt O95398); assay: Confirmatory qHTS for antagonist of cAMP-regulated guanine nucleotide exchange factor 3 (EPAC1) (AID 1645880);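 also: plate controls were DMSO only for no effect and full effect of the ATA control for full effect; nearly all actives have a fitted effect of over 55% in size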
Sequence of Rap guanine nucleotide exchange factor 3 (Homo sapiens) (O95398 whole entry, looked up): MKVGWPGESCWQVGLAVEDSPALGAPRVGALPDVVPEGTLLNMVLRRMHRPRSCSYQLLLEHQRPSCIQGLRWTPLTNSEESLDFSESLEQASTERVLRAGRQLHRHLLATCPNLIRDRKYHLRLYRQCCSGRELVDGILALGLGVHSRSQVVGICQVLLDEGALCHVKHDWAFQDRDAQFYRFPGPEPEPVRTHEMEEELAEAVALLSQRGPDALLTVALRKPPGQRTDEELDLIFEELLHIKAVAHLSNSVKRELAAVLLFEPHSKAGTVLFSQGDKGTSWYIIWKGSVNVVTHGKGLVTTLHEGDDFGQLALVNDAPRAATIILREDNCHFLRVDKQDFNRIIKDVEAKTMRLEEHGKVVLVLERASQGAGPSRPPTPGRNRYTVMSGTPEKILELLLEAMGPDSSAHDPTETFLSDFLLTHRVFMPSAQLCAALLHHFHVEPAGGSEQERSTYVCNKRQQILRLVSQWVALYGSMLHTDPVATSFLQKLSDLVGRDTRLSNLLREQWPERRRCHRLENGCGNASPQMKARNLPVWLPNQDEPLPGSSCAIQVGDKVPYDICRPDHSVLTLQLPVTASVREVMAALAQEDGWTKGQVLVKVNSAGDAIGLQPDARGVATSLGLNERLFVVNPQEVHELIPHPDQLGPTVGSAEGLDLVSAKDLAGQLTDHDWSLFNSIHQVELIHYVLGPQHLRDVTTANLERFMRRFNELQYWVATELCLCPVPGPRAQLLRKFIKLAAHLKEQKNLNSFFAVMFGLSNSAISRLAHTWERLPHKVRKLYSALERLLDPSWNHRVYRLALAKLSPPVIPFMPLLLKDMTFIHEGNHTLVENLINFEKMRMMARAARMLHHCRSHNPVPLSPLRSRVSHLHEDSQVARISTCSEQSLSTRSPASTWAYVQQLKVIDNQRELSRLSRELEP
Summary of the method: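 Released BODIPY-GDP fluoresces less than Rap1-bound BODIPY-GDP; the signal is followed at 480/540 nm at 5-min intervals over 30 min, after 5 min at room temperature. Reactions contain 100 nM EPAC1, 250 nM RAP1B-BODIPY-GDP and 50 uM GDP; results are normalized to ATA and DMSO.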

[2] = molecular target: Rap guanine nucleotide exchange factor 3 (Homo sapiens) (UniProt O95398); assay: Confirmatory qHTS for agonist of cAMP-regulated guanine nucleotide exchange factor 3 (EPAC1) (AID 1645881);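 also: EPAC1 catalysed release of BODIPY-GDP from Rap1B seen as fluorescence loss; 100% = effect of cAMP agonist control; nearly all actives have a fitted effect of over 75% in size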
[3] = molecular target: Rap guanine nucleotide exchange factor 4 (Homo sapiens) (UniProt Q8WZA2); assay: Confirmatory qHTS for agonist of cAMP-regulated guanine nucleotide exchange factor 4 (EPAC2) (AID 1645884);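 also: nucleotide exchange releases bodipy-GDP from Rap1 and this lowers its fluorescence; % is scaled to controls: 0 for no effect and ±100 for the full control effect; nearly all actives have a fitted effect of over 65% in size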
Sequence of Rap guanine nucleotide exchange factor 4 (Homo sapiens) (Q8WZA2 whole entry, looked up): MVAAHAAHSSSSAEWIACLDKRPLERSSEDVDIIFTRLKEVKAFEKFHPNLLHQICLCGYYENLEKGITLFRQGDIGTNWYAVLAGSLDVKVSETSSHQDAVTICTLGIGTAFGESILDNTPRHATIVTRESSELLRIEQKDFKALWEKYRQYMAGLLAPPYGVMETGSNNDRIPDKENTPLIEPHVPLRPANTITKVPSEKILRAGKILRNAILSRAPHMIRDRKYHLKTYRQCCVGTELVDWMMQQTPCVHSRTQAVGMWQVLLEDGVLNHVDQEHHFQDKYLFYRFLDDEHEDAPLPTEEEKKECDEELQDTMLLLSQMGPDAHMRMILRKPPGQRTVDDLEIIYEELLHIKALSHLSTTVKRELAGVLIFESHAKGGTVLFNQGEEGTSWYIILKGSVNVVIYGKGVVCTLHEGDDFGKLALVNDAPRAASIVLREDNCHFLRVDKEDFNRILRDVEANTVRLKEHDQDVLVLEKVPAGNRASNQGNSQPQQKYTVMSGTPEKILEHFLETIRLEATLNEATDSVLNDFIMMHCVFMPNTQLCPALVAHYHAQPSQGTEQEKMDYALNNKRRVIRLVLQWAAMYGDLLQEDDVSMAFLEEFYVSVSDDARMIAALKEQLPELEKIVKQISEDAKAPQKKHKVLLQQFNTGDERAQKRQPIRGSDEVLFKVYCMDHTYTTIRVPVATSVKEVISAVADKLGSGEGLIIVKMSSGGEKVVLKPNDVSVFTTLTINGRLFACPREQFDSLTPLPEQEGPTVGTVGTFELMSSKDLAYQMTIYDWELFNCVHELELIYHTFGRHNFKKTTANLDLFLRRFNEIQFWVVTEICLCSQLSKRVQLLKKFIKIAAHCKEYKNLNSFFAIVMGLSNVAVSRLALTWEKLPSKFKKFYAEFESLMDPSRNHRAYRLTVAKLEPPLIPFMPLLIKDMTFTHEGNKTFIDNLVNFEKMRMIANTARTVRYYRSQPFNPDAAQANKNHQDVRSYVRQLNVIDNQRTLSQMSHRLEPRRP

[4] = molecular target: Rap guanine nucleotide exchange factor 3 (Homo sapiens) (UniProt O95398); assay: Counterscreen qHTS for antagonist of cAMP-regulated guanine nucleotide exchange factor 3 (EPAC1) (AID 1645888); also: % of control where 0% means no effect
Summary of the method: (§1)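 Rap1B–BODIPY-GDP (250 nM) with 50 uM GDP; compounds pin-transferred to 9.74 nM–152 uM final (activator) or from 7.32 nM upwards (inhibitor). Fluorescence Ex/Em 480/540 nm read at 5 and 30 min, then after adding cAMP or buffer, at room temperature.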

[5] = molecular target: Rap guanine nucleotide exchange factor 3 (Homo sapiens) (UniProt O95398); assay: Counterscreen qHTS for agonist of cAMP-regulated guanine nucleotide exchange factor 3 (EPAC1) (AID 1645889); also: % of control where 0% means no effect; nearly all actives have a fitted effect of over 40% in size
Summary of the method: as §1

[6] = molecular target: Rap guanine nucleotide exchange factor 4 (Homo sapiens) (UniProt Q8WZA2); assay: Confirmatory qHTS for antagonist of cAMP-regulated guanine nucleotide exchange factor 4 (EPAC2) (AID 1645885); also: % is scaled to controls: 0 for no effect and ±100 for the full control effect; nearly all actives have a fitted effect of over 25% in size

CC(C)C/C(=N/O)c1cn(C)c2ccccc12
inactive: Potency [1] | Potency [2] | Potency [3] | outcome [4] | Potency [5]

O=[N+]([O-])c1ccc(CN2CC=C(c3ccccc3)CC2)cc1
inactive: Potency [1] | Potency [2] | activation [3] 0% [at 17.1 µM, percent relative to cAMP agonist control] | activity change, negative = inhibition [6] 0.463% [at 12.7 µM] | activation [5] 8.24% [at 30.8 µM]
